Laboratory results taken from PubChem BioAssay AID1259415 (National Center for Advancing Translational Sciences (NCATS), 2018).
About 18,000 (4.4%) of roughly 410,000 compounds were called active. Roughly 7% stayed inconclusive and do not appear here. No stated cut-off is given here; in the data, active means activity change below about -60%; inconclusive means no clear call, values can overlap the other calls; inactive means above about -39%. Only a selection was taken, and actives are over-represented in it overall.

Assay: qHTS Assay for inhibitors of the human cytomegalovirus (HCMV)
Settings: HFF cells, HCMV-luciferase reporter, 72 h; at 57.5 µM; stronger effect = lower value
In short: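 Compounds were evaluated in HFFs infected with an HCMV luciferase reporter virus (MOI 1 PFU/cell). Luciferase in lysates collected 72 h post infection served as the replication measure.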
On the % scale 0 is the no-effect control and ±100 the full control effect.

Structure (SMILES) | activity change, negative = inhibition
CC1=NN(C(=O)CCc2ccccc2O)C(O)(C(F)(F)F)C1 (configuration not stated) | -66% (active)
CCC(=O)N1CCc2cc(CNS(=O)(=O)c3ccc(Br)s3)ccc21 | -28.1% (inactive)
O=C(Nc1cccc(-c2nc3ccccc3o2)c1)c1cccc(Br)c1 | -11.9% (inactive)
CCOc1ccc(NS(=O)(=O)c2ccc(Cl)c(C(=O)N(C)Cc3cccnc3)c2)cc1 | -5.24% (inactive)
Cc1ccc(S(=O)(=O)c2nc(-c3cccs3)oc2N2CCCCC2)cc1 | -15.8% (inactive)
CC(C)C[C@@H](COCc1ccc(Cl)cc1)N1CCN(C(=O)c2ccc(Cl)cc2Cl)CCC1=O | -13.1% (inactive)
COc1ccc(N2CCN(c3cc(C)nc4nncn34)CC2)cc1 | -72.4% (active)
COc1cccc(C(=O)Nc2ccc(-c3cc(C(F)(F)F)nn3-c3ccccc3)cc2)c1 | -87.7% (active)
COc1ccc(CC(=O)N2CC3ON=C(c4c(F)cccc4Cl)C3C2)cc1OC (configuration not stated) | -61.7% (active)
Oc1ccc(N2CCN(C(=S)NCc3ccccc3)CC2)cc1 | -63.6% (active)
CCOC(=O)c1c(C)oc2nc(C)nc(Nc3ccc(CC)cc3)c12 | 8.66% (inactive)
Cc1cccc(-c2nc(SCc3ccc(Br)cc3)n3[nH]c(=O)cc3n2)c1 | -0.292% (inactive)
O=C1NC(=O)C2C1C(c1ccc([N+](=O)[O-])cc1)=NN2Cc1ccccc1 (configuration not stated) | -71.6% (active)
CCC(=O)NC(NCC1CCCO1)C(Cl)(Cl)Cl (configuration not stated) | -10.5% (inactive)
Cc1nc2c(-c3ccc(F)cc3)c(C)nn2c(C)c1CCC(=O)N1CCN(c2ccccn2)CC1 | -68.5% (active)
CCSc1ncc(Cl)c(C(=O)Nc2c(C(=O)c3ccccc3)oc3ccccc23)n1 | 12.8% (inactive)
COc1ccccc1/C=N\Nc1cc(C)nc(-n2nc(C)cc2C)n1 | -94.4% (active)
CN1CCN(/N=C/c2c[nH]c3ccccc23)CC1 | 41% (inactive)
O=C1c2cccc3cccc(c23)N1CN1CCN(c2ccccn2)CC1 | 16% (inactive)
O=C(N/N=C/c1sc(N2CCCCC2)nc1-c1cccs1)c1cccnc1 | -80.6% (active)
Cc1cc(C(=O)COc2ccccc2[N+](=O)[O-])c(C)n1-c1cccc(S(=O)(=O)N2CCOCC2)c1 | -89.3% (active)
CN(C(=O)COC(=O)CNC(=O)C12CC3CC(CC(C3)C1)C2)c1ccccc1 | 5.66% (inactive)

Structure (SMILES) | activity change, negative = inhibition
COc1ccccc1CNC(=O)COC(=O)c1sc(C)nc1C | -2.84% (inactive)
COc1cc(-n2c(C)nc3cc(C(=O)NCc4ccco4)ccc32)cc(OC)c1OC | 17.2% (inactive)
Cc1nn(CC(=O)NCCc2ccccc2)c(=O)c2c1sc1ccccc12 | 0.0704% (inactive)
CC(C)Sc1oc(-c2cccs2)nc1S(=O)(=O)c1ccc(Cl)cc1 | 0.0343% (inactive)
CCOC(=O)CSC1=Nc2ccccc2C2=NC(CCC(=O)NCc3ccc(F)cc3)C(=O)N12 (configuration not stated) | -5.13% (inactive)
OCCCNc1nccc(-c2cc(Nc3cccc(Cl)c3)ncn2)n1 | -97.8% (active)
O=C(NCc1ccccc1)c1cc(-c2cccc(Cl)c2)on1 | 21.7% (inactive)
Cc1cc(C)n2nc(CNS(=O)(=O)c3c(F)c(F)c(F)c(F)c3F)nc2n1 | 0% (inactive)
CCCCC[C@H](C)N1C[C@@H](COCc2ccccc2)Oc2cc(N3CCC[C@@H]3CO)ccc2S1(=O)=O | 15% (inactive)
CN1CN(C)c2ccc([N+](=O)[O-])c3cccc1c23 | -90% (active)
CC(C)c1ccc(O)c(CN2CCN(c3ccccc3)CC2)c1 | 12.7% (inactive)
CCC(Oc1ccccc1C)C(=O)Nc1ccc(S(=O)(=O)Nc2cc(C)on2)cc1 (configuration not stated) | 4.11% (inactive)
COc1ccc(OC)c(NC(=O)C2CCN(S(=O)(=O)c3ccc(C)cc3)CC2)c1 | -12.3% (inactive)
COc1cccc(NC(=O)N2CCCC2C(=O)NC2CCCCC2)c1 (configuration not stated) | -32.8% (inactive)
CCc1ccc(NC(=O)CN2C(=O)CCSc3ccc(S(=O)(=O)N4CCCC4)cc32)cc1 | 14.8% (inactive)
CC(NCC(=O)Nc1ccccc1C(=O)NC1CC1)c1ccccc1Cl (configuration not stated) | -103% (active)
CCOc1ccccc1NC(=O)C1CCCN(S(=O)(=O)c2ccccc2)C1 (configuration not stated) | -62% (active)
CCOc1ccc(CN2CCN(Cc3ccon3)CC2CCO)cc1 (configuration not stated) | 3.47% (inactive)
CCn1cc(NC(=O)Nc2ccc(OC)c(OC)c2)c(C(N)=O)n1 | -11.8% (inactive)
COc1ccc(NC(C)=O)cc1NC(=O)CN1CCN(c2ccc(F)cc2)CC1 | -5.69% (inactive)
CCc1nn(CC(=O)NCC(C)c2ccccc2)c(=O)c2cc3occc3n12 (configuration not stated) | -13.6% (inactive)
COc1ccc(CCNC(=O)c2c3c(nc4ccccc24)C(=O)N(C2CCCCC2)C3)cc1OC | -6.18% (inactive)

Structure (SMILES) | activity change, negative = inhibition
S=C(NCCC1=CCCCC1)Nc1ccccc1 | -67% (active)
CC(=O)N/C(=N/c1nc(C)cc(C)n1)Nc1ccc(F)cc1F | -32.1% (inactive)
CC(C)(C)C(=O)CSc1ccc(S(=O)(=O)N2CCCC2)cn1 | 0% (inactive)
Cc1ccc2c(=O)cc(C(=O)Nc3sc4c(c3C(=O)NCc3cccnc3)CCCC4)oc2c1 | -0.307% (inactive)
Cc1ccc(S(=O)(=O)N(C)CC(=O)N2CCc3ccccc32)cc1 | -22.7% (inactive)
CC1=NN(C(=O)c2ccc(Br)cc2)C(O)(c2ccccc2)C1 (configuration not stated) | -17.6% (inactive)
CC(NCCc1ccc(S(N)(=O)=O)cc1)C(=O)NCc1ccccc1 (configuration not stated) | -27.8% (inactive)
Cc1ccc(/C=N/NC(=O)C(NC(=O)c2ccccc2)c2n[nH]c(=O)c3ccccc23)cc1 (configuration not stated) | 19.8% (inactive)
Cc1cc(C)cc(NC(=O)CCN2C(=O)c3ccccc3C2=O)c1 | -12.5% (inactive)
Cc1ccc(C)c(-n2nnnc2SCC(=O)c2c(N)n(C)c(=O)n(C)c2=O)c1 | -19.3% (inactive)
O=C(Nc1nnc(-c2ccccc2F)s1)c1ccccc1F | 85% (inactive)
CNS(=O)(=O)c1ccc2c(c1)[nH]c(=S)n2C | -5.5% (inactive)
Cc1ccc(CN(C(=O)COc2ccc(Cl)cc2C)C2CCS(=O)(=O)C2)o1 (configuration not stated) | 51.5% (inactive)
CC(C)[C@@H](NC(=O)OC(C)(C)C)C(=O)NCC1CCC(C(=O)N[C@@H](Cc2ccccc2)C(=O)O)CC1 (some centres not stated) | -17.7% (inactive)
COc1ccccc1N(C)S(=O)(=O)c1ccc(C(=O)NC2CCCCCC2)cc1 | -30.1% (inactive)
Cc1cc(Br)ccc1NC(=S)NC1CCCC1 | -24.2% (inactive)
COc1cc2nc(NCC(C)c3ccccc3)n3nc(-c4ccccc4)nc3c2cc1OC (configuration not stated) | 5.32% (inactive)
Cc1cccc(OCC(=O)Nc2ccc(C(=O)O)cc2NC(=O)COc2cccc(C)c2)c1 | -3.05% (inactive)
CC(C)(C(=O)Nc1ccccc1)n1cc(NC(=O)c2cc(F)cc(F)c2)cn1 | 9.36% (inactive)
C=CCSC1=C(C#N)C(c2cc(Br)c(O)c(OC)c2)CC(=O)N1 (configuration not stated) | -10.5% (inactive)
Cc1ccc(-c2onc(C)c2C)cc1S(=O)(=O)Nc1ccccn1 | 52.8% (inactive)
CC(C)NC(=O)C1CCC(Cn2c(=O)c3sccc3n(Cc3ccc(F)cc3)c2=O)CC1 (configuration not stated) | 23.5% (inactive)

Structure (SMILES) | activity change, negative = inhibition
CCC(=O)N1CCc2cc(Br)cc(S(=O)(=O)CCC(=O)NCc3ccccc3OC)c21 | -3.98% (inactive)
CC1CCN(c2ccc(S(=O)(=O)Nc3cc(C(=O)O)cc(C(=O)O)c3)cc2[N+](=O)[O-])CC1 | 31% (inactive)
Cc1ccc(N2CC(C(=O)Nc3cc(Cl)ccc3-n3cncn3)CC2=O)cc1 (configuration not stated) | 4.52% (inactive)
COc1ccc(-n2ncc3c2CC(C)(C)CC3NC(=O)CCc2c(C)nn(C)c2C)cc1 (configuration not stated) | -35% (inactive)
O=C(CSc1oc(-c2ccco2)nc1S(=O)(=O)c1ccc(Cl)cc1)c1ccccc1 | -0.0708% (inactive)
COc1cccc(CNC(=O)c2cc(=O)[nH]c3ccc(S(=O)(=O)N4CCCCC4)cc23)c1 | 0.829% (inactive)
COC(=O)c1nn(-c2cccc(Cl)c2)ccc1=O | -24.4% (inactive)
COc1ccccc1NC(=O)c1oc2ccccc2c1NC(=O)COc1ccccc1OC | 2.62% (inactive)
CCN(CC)S(=O)(=O)c1ccc2c(c1)N(CC(=O)NCc1ccccc1)C(=O)CS2 | -9.16% (inactive)
COC(=O)c1ccc2c(c1)S(=O)(=O)NC2C (configuration not stated) | 24.6% (inactive)
Cc1cccn2c(=O)c(C(=O)NC(C)c3ccccc3)cnc12 (configuration not stated) | -18.5% (inactive)
Cc1ccc(OCC(=O)Nc2cccc3c2CCCC3)cc1C | -12.3% (inactive)
Cc1occc1C(=O)NC1CCCN(Cc2ccc(CC(C)C)cc2)C1 (configuration not stated) | -69.3% (active)
CCOc1ccc(CC(=O)NCCc2csc3nc(-c4ccccc4F)nn23)cc1 | -0.0376% (inactive)
CCn1c(SCC(=O)NC2CCCC2)nnc1-c1ccoc1C | -17.9% (inactive)
COc1ccccc1CNC(=O)CCCCn1c(=O)c2ccccc2n(CC(=O)Nc2cc(Cl)ccc2C)c1=O | -9.62% (inactive)
CCCN(CC(=O)Nc1ccccc1C)C(=O)c1ccc2[nH]c3c(c2c1)CC(C)CC3 (configuration not stated) | -61.3% (active)
CN(C(=O)CN1C(=O)S/C(=C\c2ccccc2F)C1=O)C1CCS(=O)(=O)C1 (configuration not stated) | -18.9% (inactive)
C[C@H]1Cn2cnc(C(=O)N[C@@H](Cc3c[nH]c4ccccc34)C(=O)OC(C)(C)C)c2C(=O)N1 | 16% (inactive)
CCN(Cc1nc2ccccc2c(=O)[nH]1)Cc1cc(=O)oc2cc(C)c(C)cc12 | 17.8% (inactive)
COc1ccc(S(=O)(=O)N2CCC(C(=O)N3CCCC3)CC2)cc1C | 1.95% (inactive)
